Reference: PubChem BioAssay
Active and inactive are the calls of the source.

Columns and labels:
[1] = binders of probe aFSTL3 on microarray, primary screen, stem cell growth factor project, biochemical, small-molecule microarray, fluorescence 635/667 (AID 1064); settings: higher = more signal;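 further: measures binding of the biotinylated anti-FSTL3 antibody to printed compounds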
[2] = binders from COS7 lysate, DM2A8 probe, primary screen, torsin A project, cell lysate, small-molecule microarray, fluorescence 635/667 (AID 1065); settings: higher = more signal, COS7 lysate expressing mutant human TOR1A
[3] = binders of probe aFGF2 on microarray, primary screen, stem cell growth factor project, biochemical, small-molecule microarray, fluorescence 635/667 (AID 1067); settings: higher = more signal;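 further: measures binding of biotinylated aFGF2 protein to printed compounds on slides; z-score merges feature fluorescence and signal-to-noise across triplicate slides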
[4] = binders of probe aFGF10 on microarray, primary screen, stem cell growth factor project, biochemical, small-molecule microarray, fluorescence 635/667 (AID 1071); settings: higher = more signal;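 further: score merges 667 nm spot intensity and signal to noise from triplicate slides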
[5] = target: Neurogenic locus notch homolog protein 2 (Homo sapiens) (UniProt Q04721); assay: Notch2 binders on small-molecule microarrays, primary screen, biochemical, small-molecule microarray, 635 nm fluorescence, stem cell growth factors (AID 1073); settings: Notch2 binding, higher = more signal
[6] = target: Pro-neuregulin-1, membrane-bound isoform (Homo sapiens) (UniProt Q02297); assay: NRG1 binders on small-molecule microarrays, primary screen, psychiatric disease protein project, biochemical, small-molecule microarray, fluorescence 635/667 (AID 1075); settings: NRG1 binding, 635 nm fluorescence, higher = more signal;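 further: score combines 667 nm spot fluorescence with signal to noise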
Chain of Pro-neuregulin-1, membrane-bound isoform (Homo sapiens) (Q02297 whole entry, looked up, the tested form may be a part, canonical isoform): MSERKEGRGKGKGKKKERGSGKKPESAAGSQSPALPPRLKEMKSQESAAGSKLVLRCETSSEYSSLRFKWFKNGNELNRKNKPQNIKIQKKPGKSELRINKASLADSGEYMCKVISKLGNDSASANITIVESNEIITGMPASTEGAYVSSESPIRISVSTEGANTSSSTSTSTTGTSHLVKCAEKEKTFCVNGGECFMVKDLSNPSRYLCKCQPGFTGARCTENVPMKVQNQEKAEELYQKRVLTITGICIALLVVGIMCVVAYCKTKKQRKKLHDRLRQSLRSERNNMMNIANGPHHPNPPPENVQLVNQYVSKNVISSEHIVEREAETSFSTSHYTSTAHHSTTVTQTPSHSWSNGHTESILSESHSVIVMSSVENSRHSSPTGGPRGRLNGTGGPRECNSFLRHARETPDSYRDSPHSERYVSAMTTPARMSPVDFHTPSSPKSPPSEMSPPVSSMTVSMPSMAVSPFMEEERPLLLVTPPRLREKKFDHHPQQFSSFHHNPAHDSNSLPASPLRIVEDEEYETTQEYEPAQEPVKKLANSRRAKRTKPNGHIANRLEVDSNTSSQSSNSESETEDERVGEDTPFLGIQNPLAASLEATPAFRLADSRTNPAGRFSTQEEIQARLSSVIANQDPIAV

[7] = tested on: Neuregulin-1 EGF-like domain; assay: binders of neuregulin-1 EGF-like domain, primary screen, biochemical, small-molecule microarray, 635 nm fluorescence (AID 1081); settings: small-molecule microarray binding, higher = more signal;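 further: binding of the protein to compounds printed on small-molecule microarray slides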
[8] = FRG1 promoter luciferase signal modulators, primary screen, FRG1 inhibition for FSHD, cell-based, C2C12 myotubes, firefly/Renilla luciferase, luminescence (AID 1084); settings: higher = more signal, called active from +8 up or from −8 down
[9] = binders of probe aFST on microarray, primary screen, stem cell growth factor project, biochemical, small-molecule microarray, fluorescence 635/667 (AID 1086); settings: higher = more signal;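 further: score merges 667 nm fluorescence with signal-to-noise of each printed compound spot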
[10] = binders of probe aHhip on microarray, primary screen, stem cell growth factor project, biochemical, small-molecule microarray, fluorescence 635/667 (AID 1087); settings: higher = more signal;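 further: score merges spot fluorescence at 667nm with spot signal to noise ratio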
[11] = tested on: PRMT1 (protein arginine N-methyltransferase 1); assay: PRMT1 binders on small-molecule microarrays, primary screen, biochemical, small-molecule microarray, 635 nm fluorescence (AID 1088); settings: small-molecule microarray binding, higher = more signal;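 further: binding of Prmt1 protein to compounds spotted on small-molecule microarray slides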
[12] = yeast growth modulation, basal conditions, primary screen, YJM789 clinical isolate, OD600, 24 h (AID 1089);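 further: growth of clinical yeast isolate S. cerevisiae YJM 789 seeded 1000 cells per well; test concentration not given here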; settings: S. cerevisiae YJM789 growth, higher = more signal, called active from +8 up or from −8 down
[13] = fission yeast growth modulation, primary screen, strain 972, OD600, 24 h, no modulator (AID 1090);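 further: basal condition with compound alone and no growth modifier present; test concentration not given here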; settings: S. pombe 972 growth, higher = more signal, called active from +8 up or from −8 down
[14] = S. cerevisiae growth modulation with rapamycin, primary screen, strain BY4716, OD600, 96 h (AID 1091); settings: higher = more signal, called active from +8 up or from −8 down; further: test concentration not given here
[15] = target: Torsin-1A-interacting protein 2 (Homo sapiens) (UniProt Q8NFQ8); assay: LULL1 binders on small-molecule microarray, primary screen, cell lysate, human LULL1 lysate, 635/667 nm fluorescence (AID 1092); settings: hLULL1 lysate binding, 635 nm fluorescence, higher = more signal;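 further: probe is lysate of COS7 cells overexpressing human LULL1; score merges per-feature 667 nm fluorescence with signal-to-noise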
Chain of Torsin-1A-interacting protein 2 (Homo sapiens) (Q8NFQ8 whole entry, looked up): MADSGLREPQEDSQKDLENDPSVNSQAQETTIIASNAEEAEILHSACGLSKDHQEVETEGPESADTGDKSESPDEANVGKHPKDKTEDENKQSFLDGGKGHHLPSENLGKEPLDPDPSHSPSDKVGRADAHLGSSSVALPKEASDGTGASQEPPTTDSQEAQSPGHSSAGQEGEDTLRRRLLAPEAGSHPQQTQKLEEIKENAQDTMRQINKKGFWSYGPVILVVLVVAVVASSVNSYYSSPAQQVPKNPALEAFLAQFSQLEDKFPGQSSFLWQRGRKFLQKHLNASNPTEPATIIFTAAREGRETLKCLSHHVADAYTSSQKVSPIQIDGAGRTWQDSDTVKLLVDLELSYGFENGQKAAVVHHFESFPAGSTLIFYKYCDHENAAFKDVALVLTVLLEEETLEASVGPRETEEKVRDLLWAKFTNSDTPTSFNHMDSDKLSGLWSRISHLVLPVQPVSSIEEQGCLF

[16] = E. coli growth modulation, two-sided OD650, primary screen, E. coli filamentation project, strain DRC41, 24 h (AID 1093); settings: OD650, 24 h, higher = more signal, called active from +8 up or from −8 down;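 further: MC1000 strain lacking acrAB efflux and sulA so SOS filamentation is blocked; test concentration not given here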
[17] = small-molecule microarray binders of probe aLefty2, primary screen, biochemical, biotinylated probe, 635/667 nm fluorescence (AID 1094); settings: higher = more signal;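 further: score merges spot fluorescence near 667 nm with spot signal-to-noise ratio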
[18] = tested on: Noggin (protein binding on small-molecule microarray); assay: Noggin binders on small-molecule microarray, primary screen, biochemical, 635/667 nm fluorescence (AID 1095); settings: 635 nm fluorescence, higher = more signal;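 further: score merges 667 nm feature fluorescence with signal to noise over triplicate slides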
[19] = target: Neurogenic locus notch homolog protein 3 (Homo sapiens) (UniProt Q9UM47); assay: NOTCH3 binders on small-molecule microarray, primary screen, biochemical, 635/667 nm fluorescence (AID 1096); settings: NOTCH3 binding, 635 nm fluorescence, higher = more signal
Chain of Neurogenic locus notch homolog protein 3 (Homo sapiens) (Q9UM47 whole entry, looked up): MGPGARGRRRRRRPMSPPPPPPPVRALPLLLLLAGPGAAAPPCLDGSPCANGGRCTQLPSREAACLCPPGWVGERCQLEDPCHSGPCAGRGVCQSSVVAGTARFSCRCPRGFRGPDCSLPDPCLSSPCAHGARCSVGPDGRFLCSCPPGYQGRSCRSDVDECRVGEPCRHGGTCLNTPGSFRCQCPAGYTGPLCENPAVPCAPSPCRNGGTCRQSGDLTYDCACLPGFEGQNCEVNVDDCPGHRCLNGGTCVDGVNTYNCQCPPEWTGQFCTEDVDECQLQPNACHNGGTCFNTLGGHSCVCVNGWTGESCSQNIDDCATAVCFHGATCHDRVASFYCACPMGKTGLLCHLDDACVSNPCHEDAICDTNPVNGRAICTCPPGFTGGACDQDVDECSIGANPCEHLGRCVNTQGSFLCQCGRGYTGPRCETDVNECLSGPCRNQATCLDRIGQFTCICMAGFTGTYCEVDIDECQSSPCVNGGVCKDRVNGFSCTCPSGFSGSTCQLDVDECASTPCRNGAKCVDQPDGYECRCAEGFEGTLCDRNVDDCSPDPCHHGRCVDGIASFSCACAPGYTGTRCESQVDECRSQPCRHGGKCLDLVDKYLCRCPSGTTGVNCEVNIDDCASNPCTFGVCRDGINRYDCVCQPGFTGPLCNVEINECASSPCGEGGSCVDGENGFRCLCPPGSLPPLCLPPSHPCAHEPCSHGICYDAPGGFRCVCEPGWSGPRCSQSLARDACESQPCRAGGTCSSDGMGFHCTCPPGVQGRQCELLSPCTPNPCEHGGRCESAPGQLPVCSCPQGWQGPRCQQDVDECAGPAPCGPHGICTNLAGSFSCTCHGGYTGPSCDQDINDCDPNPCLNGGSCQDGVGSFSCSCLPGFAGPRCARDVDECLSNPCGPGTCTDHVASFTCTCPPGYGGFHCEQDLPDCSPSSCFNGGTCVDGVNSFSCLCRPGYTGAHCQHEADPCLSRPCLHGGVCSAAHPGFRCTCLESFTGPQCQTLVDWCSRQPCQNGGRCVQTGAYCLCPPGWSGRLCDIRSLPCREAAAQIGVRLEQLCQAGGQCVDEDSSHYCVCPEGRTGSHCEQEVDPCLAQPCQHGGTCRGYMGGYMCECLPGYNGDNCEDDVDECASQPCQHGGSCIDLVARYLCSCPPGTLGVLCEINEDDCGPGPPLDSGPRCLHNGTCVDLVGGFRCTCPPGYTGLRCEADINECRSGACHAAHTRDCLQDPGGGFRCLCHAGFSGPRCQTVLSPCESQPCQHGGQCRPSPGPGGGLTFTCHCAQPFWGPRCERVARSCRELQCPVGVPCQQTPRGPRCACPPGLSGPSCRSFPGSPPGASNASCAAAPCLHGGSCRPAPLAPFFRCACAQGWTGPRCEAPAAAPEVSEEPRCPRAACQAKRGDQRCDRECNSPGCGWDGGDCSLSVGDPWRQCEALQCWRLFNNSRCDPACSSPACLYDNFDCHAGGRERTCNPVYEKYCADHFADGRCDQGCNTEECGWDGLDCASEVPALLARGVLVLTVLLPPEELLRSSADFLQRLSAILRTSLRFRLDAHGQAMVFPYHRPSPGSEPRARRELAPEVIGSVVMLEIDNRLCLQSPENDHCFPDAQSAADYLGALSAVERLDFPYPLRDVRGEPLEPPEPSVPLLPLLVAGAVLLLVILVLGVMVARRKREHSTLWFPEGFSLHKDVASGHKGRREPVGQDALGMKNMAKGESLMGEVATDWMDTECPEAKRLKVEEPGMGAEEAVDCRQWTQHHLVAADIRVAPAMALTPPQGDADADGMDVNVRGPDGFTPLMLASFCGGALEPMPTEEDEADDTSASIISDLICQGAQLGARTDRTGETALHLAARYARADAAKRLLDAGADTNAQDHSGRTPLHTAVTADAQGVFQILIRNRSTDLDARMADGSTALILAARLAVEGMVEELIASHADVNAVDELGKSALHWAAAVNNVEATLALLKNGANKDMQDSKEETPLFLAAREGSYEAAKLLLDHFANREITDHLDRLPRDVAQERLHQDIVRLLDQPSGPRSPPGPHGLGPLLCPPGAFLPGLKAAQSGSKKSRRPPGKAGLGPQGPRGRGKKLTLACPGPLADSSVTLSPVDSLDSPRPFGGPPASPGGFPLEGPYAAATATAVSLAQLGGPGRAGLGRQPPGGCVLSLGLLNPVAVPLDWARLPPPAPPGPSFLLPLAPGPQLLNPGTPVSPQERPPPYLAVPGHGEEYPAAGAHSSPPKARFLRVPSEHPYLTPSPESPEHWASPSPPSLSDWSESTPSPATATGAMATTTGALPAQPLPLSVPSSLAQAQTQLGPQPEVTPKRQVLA

[20] = small-molecule microarray binders of probe aEGFR, primary screen, biochemical, biotinylated probe, 635/667 nm fluorescence (AID 1097); settings: higher = more signal;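 further: probe is a biotinylated anti-EGFR antibody binding compounds printed on slides; score combines fluorescence near 667 nm and signal to noise of each spot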

Row | SMILES | composite z-score [1] | composite z-score [2] | composite z-score [3] | composite z-score [4] | composite z-score [5] | composite z-score [6] | composite z-score [7] | z-score [8] | composite z-score [9] | composite z-score [10] | composite z-score [11] | z-score [12] | z-score [13] | z-score [14] | composite z-score [15] | z-score [16] | composite z-score [17] | composite z-score [18] | composite z-score [19] | composite z-score [20]
1 | O=C1C2=CC[C@H]3C(=O)N(c4ccc(F)cc4F)C(=O)[C@H]3[C@H]2[C@H](O)[C@@H]2O[C@H]12 | -0.598 | 0.45 | -0.116 | 0.37 | 0.291 | -0.0808 | 0.0508 | 0.264 (inactive) | 1.14 | -0.0994 | 0.137 | -0.892 (inactive) | 0.151 (inactive) | 0.0688 (inactive) | -0.034 | 0.601 (inactive) | -0.124 | 0.526 | 0.634 | -0.0967
2 | O=C1C2=CC[C@H]3C(=O)N(C[C@@H]4CCCO4)C(=O)[C@H]3[C@H]2[C@H](O)[C@@H]2O[C@H]12 | -0.275 | 0.191 | -0.0878 | 0.111 | -0.0143 | -0.209 | 0.75 | -1.42 (inactive) | -0.258 | -0.145 | 0.514 | 0.0382 (inactive) | -0.722 (inactive) | 0.109 (inactive) | -0.553 | -0.0137 (inactive) | -0.126 | -0.0904 | -0.264 | -0.0565
3 | CC(CCN1CCCc2nc(C)c(C)cc21)=NO[C@H](C)c1cn([C@H](CO)Cc2ccccc2)nn1 | -0.303 | 0.455 | -0.0568 | 0.545 | 0.531 | 0.0463 | 1.03 | 1.53 (inactive) | 0.64 | -0.236 | 1.56 | 1.09 (inactive) | 0.374 (inactive) | 0.399 (inactive) | 0.894 | -0.748 (inactive) | -0.0441 | 0.633 | 1.01 | 0.0386
4 | CCOC(=O)NN=C1C[C@@H](O)[C@@H](O)[C@@H]2[C@@H]3C(=O)N(c4ccc(F)cc4F)C(=O)[C@@H]3CC[C@H]12 | -0.496 | 0.364 | -0.0131 | 0.202 | 0.501 | -0.0227 | 0.158 | 0.816 (inactive) | 0.411 | -0.137 | -0.334 | -0.01 (inactive) | -0.816 (inactive) | -0.155 (inactive) | -0.35 | 0.786 (inactive) | -0.185 | 0.555 | 0.625 | 0.021
5 | COC(=O)CC=C[C@@H](C)[C@@H](C=NOC[C@@H](O)[C@H]1O[C@@H]2OC(C)(C)O[C@@H]2[C@H]1O)OC | 0.354 | 0.937 | -0.0996 | 0.197 | 0.427 | -0.0348 | 0.205 | 0.195 (inactive) | -0.456 | 0.221 | 0.297 | 0.439 (inactive) | 0.429 (inactive) | 0.303 (inactive) | 0.31 | -0.125 (inactive) | -0.183 | 0.505 | 0.845 | 0.0536
6 | COC(=O)CC=C[C@@H](C)[C@@H](C=NOC[C@@H](C)[C@H](OCc1ccccc1)C(C)C)OC | -0.598 | -0.163 | -0.0985 | 0.229 | 0.0445 | -0.296 | 0.413 | 0.947 (inactive) | -0.0348 | -0.395 | 0.823 | 0.0783 (inactive) | -0.466 (inactive) | 1.13 (inactive) | 0.227 | -0.0725 (inactive) | -0.215 | 0.293 | 0.232 | -0.126
7 | CO[C@@H](C(C)C)[C@@H](C)C1OC(=O)CC1O (stereo not given in full) | -0.156 | -0.126 | -0.15 | 0.0406 | -0.402 | -0.361 | 0.625 | 0.35 (inactive) | -0.192 | -0.0193 | -0.255 | 0.0031 (inactive) | 0.0183 (inactive) | -0.582 (inactive) | 0.338 | 0.457 (inactive) | -0.161 | -0.614 | -0.716 | -0.195
8 | CC(CCC(=O)OC[C@H]1O[C@H](C#Cc2ccccc2)C=C[C@@H]1Oc1ccc(C)cc1)=NOC(C)CN1CCCc2nc(C)c(C)cc21 (stereo not given in full) | -0.293 | 0.0877 | -0.0783 | 0.413 | 0.869 | 0.617 | 0.684 | 0.517 (inactive) | 0.69 | -0.0319 | 1.33 | 2.01 (inactive) | -1.77 (inactive) | -0.49 (inactive) | 1.5 | 0.915 (inactive) | -0.0849 | 0.538 | 0.894 | -0.0267
